# Molecular target: AgAbp1
# Test: SPOT peptide array binding signal intensity (averaged, normalized) (arbitrary units (background-subtracted, floor 0; scale differs between SH3 domains)); higher = stronger binding of the SH3 domain to the peptide
# How it was run: (§1)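 E. coli BL21(DE3) was used to express GST-fused SH3 domains from four yeast species, which were then purified on glutathione Sepharose. These were incubated at 10 μg/ml in TBS-based blocking buffer overnight at 4°C on cellulose membranes carrying synthetic 15-mer peptides, in which cysteines were replaced by serines. Binding signal is the replicate average of normalized, background-subtracted spot intensity, in arbitrary units that differ between domains.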
row,Binder,SPOT peptide array binding signal intensity
1,SSAAPPPPPRRATPE,0.5

# Molecular target: AgBbc1
# Test: as above
# How it was run: as §1
row,Binder,SPOT peptide array binding signal intensity
1,SSAAPPPPPRRATPE,602

# Molecular target: AgBem1-D1
# Test: as above
# How it was run: as §1
row,Binder,SPOT peptide array binding signal intensity
1,SSAAPPPPPRRATPE,≤ 0

# Molecular target: AgBzz1-D1
# Test: as above
# How it was run: as §1
row,Binder,SPOT peptide array binding signal intensity
1,SSAAPPPPPRRATPE,122

# Molecular target: AgBzz1-D2
# Test: as above
# How it was run: as §1
row,Binder,SPOT peptide array binding signal intensity
1,SSAAPPPPPRRATPE,18

# Molecular target: AgCyk3
# Test: as above
# How it was run: as §1
row,Binder,SPOT peptide array binding signal intensity
1,SSAAPPPPPRRATPE,≤ 0

# Molecular target: AgFus1
# Test: as above
# How it was run: as §1
row,Binder,SPOT peptide array binding signal intensity
1,SSAAPPPPPRRATPE,4

# Molecular target: AgHof1
# Test: as above
# How it was run: as §1
row,Binder,SPOT peptide array binding signal intensity
1,SSAAPPPPPRRATPE,0.5

# Molecular target: AgHse1
# Test: as above
# How it was run: as §1
row,Binder,SPOT peptide array binding signal intensity
1,SSAAPPPPPRRATPE,11

# Molecular target: AgLsb1
# Test: as above
# How it was run: as §1
row,Binder,SPOT peptide array binding signal intensity
1,SSAAPPPPPRRATPE,355

# Molecular target: AgLsb4
# Test: as above
# How it was run: as §1
row,Binder,SPOT peptide array binding signal intensity
1,SSAAPPPPPRRATPE,1120

# Molecular target: AgMyo5
# Test: as above
# How it was run: as §1
row,Binder,SPOT peptide array binding signal intensity
1,SSAAPPPPPRRATPE,8

# Molecular target: AgNbp2
# Test: as above
# How it was run: as §1
row,Binder,SPOT peptide array binding signal intensity
1,SSAAPPPPPRRATPE,0.5

# Molecular target: AgRvs167
# Test: as above
# How it was run: as §1
row,Binder,SPOT peptide array binding signal intensity
1,SSAAPPPPPRRATPE,446

# Molecular target: AgSho1
# Test: as above
# How it was run: as §1
row,Binder,SPOT peptide array binding signal intensity
1,SSAAPPPPPRRATPE,3

# Molecular target: AgSla1-D1-D2
# Test: as above
# How it was run: as §1
row,Binder,SPOT peptide array binding signal intensity
1,SSAAPPPPPRRATPE,1

# Molecular target: AgSla1-D3
# Test: as above
# How it was run: as §1
row,Binder,SPOT peptide array binding signal intensity
1,SSAAPPPPPRRATPE,12

# Molecular target: CaAbp1-D1
# Test: as above
# How it was run: as §1
row,Binder,SPOT peptide array binding signal intensity
1,SSAAPPPPPRRATPE,28.5

# Molecular target: CaAbp1-D2
# Test: as above
# How it was run: as §1
row,Binder,SPOT peptide array binding signal intensity
1,SSAAPPPPPRRATPE,23

# Molecular target: CaBbc1
# Test: as above
# How it was run: as §1
row,Binder,SPOT peptide array binding signal intensity
1,SSAAPPPPPRRATPE,268

# Molecular target: CaBem1-D1
# Test: as above
# How it was run: as §1
row,Binder,SPOT peptide array binding signal intensity
1,SSAAPPPPPRRATPE,≤ 0

# Molecular target: CaBzz1-D1
# Test: as above
# How it was run: as §1
row,Binder,SPOT peptide array binding signal intensity
1,SSAAPPPPPRRATPE,1350

# Molecular target: CaBzz1-D2
# Test: as above
# How it was run: as §1
row,Binder,SPOT peptide array binding signal intensity
1,SSAAPPPPPRRATPE,293

# Molecular target: CaCyk3
# Test: as above
# How it was run: as §1
row,Binder,SPOT peptide array binding signal intensity
1,SSAAPPPPPRRATPE,≤ 0

# Molecular target: CaFus1
# Test: as above
# How it was run: as §1
row,Binder,SPOT peptide array binding signal intensity
1,SSAAPPPPPRRATPE,134

# Molecular target: CaHof1
# Test: as above
# How it was run: as §1
row,Binder,SPOT peptide array binding signal intensity
1,SSAAPPPPPRRATPE,31

# Molecular target: CaHse1
# Test: as above
# How it was run: as §1
row,Binder,SPOT peptide array binding signal intensity
1,SSAAPPPPPRRATPE,6

# Molecular target: CaLsb1
# Test: as above
# How it was run: as §1
row,Binder,SPOT peptide array binding signal intensity
1,SSAAPPPPPRRATPE,0.5

# Molecular target: CaLsb4
# Test: as above
# How it was run: as §1
row,Binder,SPOT peptide array binding signal intensity
1,SSAAPPPPPRRATPE,3810

# Molecular target: CaMyo5
# Test: as above
# How it was run: as §1
row,Binder,SPOT peptide array binding signal intensity
1,SSAAPPPPPRRATPE,0.5

# Molecular target: CaNbp2
# Test: as above
# How it was run: as §1
row,Binder,SPOT peptide array binding signal intensity
1,SSAAPPPPPRRATPE,1

# Molecular target: CaRvs167
# Test: as above
# How it was run: as §1
row,Binder,SPOT peptide array binding signal intensity
1,SSAAPPPPPRRATPE,349

# Molecular target: CaRvs167-3
# Test: as above
# How it was run: as §1
row,Binder,SPOT peptide array binding signal intensity
1,SSAAPPPPPRRATPE,0.5

# Molecular target: CaSho1
# Test: as above
# How it was run: as §1
row,Binder,SPOT peptide array binding signal intensity
1,SSAAPPPPPRRATPE,≤ 0

# Molecular target: CaSla1-D1-D2
# Test: as above
# How it was run: as §1
row,Binder,SPOT peptide array binding signal intensity
1,SSAAPPPPPRRATPE,1870

# Molecular target: CaSla1-D3
# Test: as above
# How it was run: as §1
row,Binder,SPOT peptide array binding signal intensity
1,SSAAPPPPPRRATPE,0.25

# Molecular target: ScAbp1
# Test: as above
# How it was run: as §1
row,Binder,SPOT peptide array binding signal intensity
1,SSAAPPPPPRRATPE,3

# Molecular target: ScBbc1
# Test: as above
# How it was run: as §1
row,Binder,SPOT peptide array binding signal intensity
1,SSAAPPPPPRRATPE,0.5

# Molecular target: ScBem1-D1
# Test: as above
# How it was run: as §1
row,Binder,SPOT peptide array binding signal intensity
1,SSAAPPPPPRRATPE,≤ 0

# Molecular target: ScBzz1-D1
# Test: as above
# How it was run: as §1
row,Binder,SPOT peptide array binding signal intensity
1,SSAAPPPPPRRATPE,24

# Molecular target: ScBzz1-D2
# Test: as above
# How it was run: as §1
row,Binder,SPOT peptide array binding signal intensity
1,SSAAPPPPPRRATPE,5

# Molecular target: ScCyk3
# Test: as above
# How it was run: as §1
row,Binder,SPOT peptide array binding signal intensity
1,SSAAPPPPPRRATPE,1

# Molecular target: ScFus1
# Test: as above
# How it was run: as §1
row,Binder,SPOT peptide array binding signal intensity
1,SSAAPPPPPRRATPE,≤ 0

# Molecular target: ScHof1
# Test: as above
# How it was run: as §1
row,Binder,SPOT peptide array binding signal intensity
1,SSAAPPPPPRRATPE,7

# Molecular target: ScHse1
# Test: as above
# How it was run: as §1
row,Binder,SPOT peptide array binding signal intensity
1,SSAAPPPPPRRATPE,≤ 0

# Molecular target: ScLsb1
# Test: as above
# How it was run: as §1
row,Binder,SPOT peptide array binding signal intensity
1,SSAAPPPPPRRATPE,315

# Molecular target: ScLsb2
# Test: as above
# How it was run: as §1
row,Binder,SPOT peptide array binding signal intensity
1,SSAAPPPPPRRATPE,49.5

# Molecular target: ScLsb3
# Test: as above
# How it was run: as §1
row,Binder,SPOT peptide array binding signal intensity
1,SSAAPPPPPRRATPE,3110

# Molecular target: ScLsb4
# Test: as above
# How it was run: as §1
row,Binder,SPOT peptide array binding signal intensity
1,SSAAPPPPPRRATPE,711

# Molecular target: ScMyo3
# Test: as above
# How it was run: as §1
row,Binder,SPOT peptide array binding signal intensity
1,SSAAPPPPPRRATPE,124

# Molecular target: ScMyo5
# Test: as above
# How it was run: as §1
row,Binder,SPOT peptide array binding signal intensity
1,SSAAPPPPPRRATPE,83.8

# Molecular target: ScNbp2
# Test: as above
# How it was run: as §1
row,Binder,SPOT peptide array binding signal intensity
1,SSAAPPPPPRRATPE,36

# Molecular target: ScPex13
# Test: as above
# How it was run: as §1
row,Binder,SPOT peptide array binding signal intensity
1,SSAAPPPPPRRATPE,300

# Molecular target: ScRvs167
# Test: as above
# How it was run: as §1
row,Binder,SPOT peptide array binding signal intensity
1,SSAAPPPPPRRATPE,1890

# Molecular target: ScSho1
# Test: as above
# How it was run: as §1
row,Binder,SPOT peptide array binding signal intensity
1,SSAAPPPPPRRATPE,3

# Molecular target: ScSla1-D1-D2
# Test: as above
# How it was run: as §1
row,Binder,SPOT peptide array binding signal intensity
1,SSAAPPPPPRRATPE,1390

# Molecular target: ScSla1-D3
# Test: as above
# How it was run: as §1
row,Binder,SPOT peptide array binding signal intensity
1,SSAAPPPPPRRATPE,≤ 0

# Molecular target: SpAbp1-D1
# Test: as above
# How it was run: as §1
row,Binder,SPOT peptide array binding signal intensity
1,SSAAPPPPPRRATPE,160

# Molecular target: SpBbc1
# Test: as above
# How it was run: as §1
row,Binder,SPOT peptide array binding signal intensity
1,SSAAPPPPPRRATPE,≤ 0

# Molecular target: SpBzz1-D1
# Test: as above
# How it was run: as §1
row,Binder,SPOT peptide array binding signal intensity
1,SSAAPPPPPRRATPE,757

# Molecular target: SpBzz1-D2
# Test: as above
# How it was run: as §1
row,Binder,SPOT peptide array binding signal intensity
1,SSAAPPPPPRRATPE,142

# Molecular target: SpCyk3
# Test: as above
# How it was run: as §1
row,Binder,SPOT peptide array binding signal intensity
1,SSAAPPPPPRRATPE,2.5

# Molecular target: SpHof1
# Test: as above
# How it was run: as §1
row,Binder,SPOT peptide array binding signal intensity
1,SSAAPPPPPRRATPE,10.2

# Molecular target: SpHof1-2
# Test: as above
# How it was run: as §1
row,Binder,SPOT peptide array binding signal intensity
1,SSAAPPPPPRRATPE,33.5

# Molecular target: SpHof1-3
# Test: as above
# How it was run: as §1
row,Binder,SPOT peptide array binding signal intensity
1,SSAAPPPPPRRATPE,366

# Molecular target: SpHse1
# Test: as above
# How it was run: as §1
row,Binder,SPOT peptide array binding signal intensity
1,SSAAPPPPPRRATPE,10.5

# Molecular target: SpLsb1
# Test: as above
# How it was run: as §1
row,Binder,SPOT peptide array binding signal intensity
1,SSAAPPPPPRRATPE,101

# Molecular target: SpLsb4
# Test: as above
# How it was run: as §1
row,Binder,SPOT peptide array binding signal intensity
1,SSAAPPPPPRRATPE,2800

# Molecular target: SpMyo1
# Test: as above
# How it was run: as §1
row,Binder,SPOT peptide array binding signal intensity
1,SSAAPPPPPRRATPE,876

# Molecular target: SpNbp2
# Test: as above
# How it was run: as §1
row,Binder,SPOT peptide array binding signal intensity
1,SSAAPPPPPRRATPE,≤ 0

# Molecular target: SpPex13
# Test: as above
# How it was run: as §1
row,Binder,SPOT peptide array binding signal intensity
1,SSAAPPPPPRRATPE,≤ 0

# Molecular target: SpRvs167
# Test: as above
# How it was run: as §1
row,Binder,SPOT peptide array binding signal intensity
1,SSAAPPPPPRRATPE,1860

# Molecular target: SpSla1-D1-D2
# Test: as above
# How it was run: as §1
row,Binder,SPOT peptide array binding signal intensity
1,SSAAPPPPPRRATPE,62

# Molecular target: SpSla1-D3
# Test: as above
# How it was run: as §1
row,Binder,SPOT peptide array binding signal intensity
1,SSAAPPPPPRRATPE,0.5

# From the supplement of paper PMC4466140
